BLM helicase inh: blocks DNA unwinding by human BLM helicase; P54132; hit rate 0.2% among 350,000; recombinant BLM DNA unwinding, fluorescence dequenching; Potency, µM (top dose mostly 56.1 µM), usual class: inhibitors; AID 2528; further: nearly all actives have a fitted effect of over 35% in size
GCN5L2 inh: blocks human GCN5L2 histone acetyltransferase; Q92830; GCN5L2 HAT assay, ThioGlo1 CoA-SH fluorescence; Potency, µM (series often up to 58.9 µM), usual class: inhibitors; hit rate 0.21% among 390,000
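Free CoA generated was detected with ThioGlo1 (50uM) fluorescence at Ex340nm/Em540nm, read immediately and after 20 min at room temperature. Enzyme, 20 nM in HEPES pH 7.5 buffer, saw compounds 15 min before adding 75uM H3(1-25) peptide and 70uM acetyl-CoA.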
APEX1 inh: blocks human APE1 abasic DNA cleavage; recombinant APE1, TAMRA/BHQ-2 abasic DNA cleavage fluorescence; hit rate 0.35% among 350,000; P27695; Potency, µM (titrated, usually from 65.8 µM), most hits filed as inhibitors; further: nearly all actives have a fitted effect of over 55% in size
Target sequence (P27695 whole entry, looked up): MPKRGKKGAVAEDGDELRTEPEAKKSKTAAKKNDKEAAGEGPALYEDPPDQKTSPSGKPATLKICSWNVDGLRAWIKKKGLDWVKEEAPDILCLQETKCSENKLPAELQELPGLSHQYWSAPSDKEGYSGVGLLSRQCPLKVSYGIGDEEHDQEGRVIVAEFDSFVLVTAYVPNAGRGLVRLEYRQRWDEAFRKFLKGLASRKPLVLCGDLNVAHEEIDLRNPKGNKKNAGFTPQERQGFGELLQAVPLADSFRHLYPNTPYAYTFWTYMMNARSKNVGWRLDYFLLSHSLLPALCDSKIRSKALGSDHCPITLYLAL
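Step 1: APE1 (0.75 nM) with compound, 15 min RT. Step 2: add 50 nM fluorophore/quencher THF duplex. Step 3: three fluorescence reads 60 s apart (525/598 nm); read 3 minus read 1 = reaction progress.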
RECQ1 helicase: inhibitors of human RECQ1 DNA helicase; P46063; RECQ1 DNA unwinding, red fluorescence kinetic read; Potency, µM (highest dose often 57.3 µM), usual class: inhibitors; hit rate 0.54% among 240,000; AID 2549; further: nearly all actives have a fitted effect of over 30% in size
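RECQ1T1 50 nM; forked duplex (20 bp + 30-nt ss tails) 200 nM, ATP 2 mM final; pH 8.0, 2 mM MgCl2, 2.5 ug/ml poly(dI-dC); 15 min compound preincubation; discontinuous kinetic read over 2 h at RT.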
FEN1 inh: blocks human flap endonuclease 1. P39748. Recombinant FEN1 flap cleavage, fluorescence, 15 min. Potency, µM (top dose mostly 114 µM), usual class: inhibitors. hit rate 0.35% among 390,000; further: nearly all actives have a fitted effect of over 65% in size
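Potency values derive from four-parameter Hill fits of normalized qHTS data. The reaction used 10 nM FEN1 preincubated 15 min at room temperature with compound, then 50 nM DNA substrate, read at 0 and 15 min.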
PI5P4K alpha inh: blocks human PI5P4K alpha kinase activity; AID 652105; hit rate 1.2% among 330,000; P48426; PI5P4Kalpha enzyme, ADP-Glo luminescence, 60 min; active compounds read low; max response, %; active means max response of -50% or lower; inconclusive means between -30% and -50%; inactive means -30% or higher; further: value at the top dose of about 77 µM
Target sequence (P48426 whole entry, looked up): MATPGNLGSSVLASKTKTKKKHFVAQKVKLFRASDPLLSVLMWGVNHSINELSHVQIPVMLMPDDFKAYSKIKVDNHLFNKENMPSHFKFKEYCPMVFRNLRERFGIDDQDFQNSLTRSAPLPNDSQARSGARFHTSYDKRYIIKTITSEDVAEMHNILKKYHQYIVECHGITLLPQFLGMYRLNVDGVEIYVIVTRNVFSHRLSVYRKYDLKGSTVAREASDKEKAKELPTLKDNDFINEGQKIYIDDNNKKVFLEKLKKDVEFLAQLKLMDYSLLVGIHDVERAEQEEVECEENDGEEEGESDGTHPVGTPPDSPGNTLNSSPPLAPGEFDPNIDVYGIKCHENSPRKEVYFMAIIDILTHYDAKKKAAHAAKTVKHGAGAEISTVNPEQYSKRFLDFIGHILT
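ADP-Glo luminescence end-point after a 60 min room-temperature kinase reaction. PI5P4Kalpha and substrate in HEPES pH 7.4 buffer with EGTA, 0.1% CHAPS and 5% DMSO; ATP at 5 microM final.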
Hits are given with their value; . = inactive; ? = inconclusive; / = no result given; ! = not confirmed by another sample; [ ] = another dose, or the depositor's remark. The list is not random: actives were taken first. Their share in the collection is about 1.5%. Unless noted, the call rests on the fitted dose curve; in most records, active means well fitted curve in the direction sought with a large enough effect; inconclusive means small, poorly fitted or top-dose-only effect, or another doubt; inactive means no such curve, though single readings can be large; an effect the other way counts as inactive or inconclusive.

SMILES	BLM helicase inh	GCN5L2 inh	APEX1 inh	RECQ1 helicase	FEN1 inh	PI5P4K alpha inh
N#CCSc1nc2sccc2c(=O)n1-c1ccccc1	.	.	.	/	.	-69.7
Cc1ccc(Nc2c(-c3ccccc3O)nc3cnccn23)cc1	.	.	.	.	.	.
COc1ccc(-c2cc3ccc(O)c(CN4CCCC4)c3oc2=O)cc1	.	?	/	/	.	/
Cc1ccc(C(=O)COC(=O)C2C3C=CC(C3)C2C(=O)OCC(=O)c2ccc(C)c(C)c2)cc1C (stereo not drawn)	.	0.79µM	.	.	.	.
O=C1CCCC2=C1C(c1ccc(Cl)cc1)N=C(Nc1nc3ccccc3o1)N2 (stereo not drawn)	/	/	/	/	.	/
O/N=C(/C[n+]1cccc(Br)c1)c1ccc2ccccc2c1	/	/	/	/	.	/
O=C(Nc1ccc(Cl)cc1Cl)[C@@H]1CC=C[C@@H]2CCN(C3CC3)C(=O)[C@@H]21	/	/	/	/	.	/
O=C1CCCC(=O)N1c1ccc(F)cc1	.	.	.	/	.	.
Cc1ccc(Nc2nnc(SCC(O)=C(C#N)c3nc4ccccc4[nH]3)s2)c(C)c1	/	/	/	/	.	?
O=c1c(Cc2ccccc2)c(O)c2cccc3c4c(n1c23)CCCC4	.	.	.	.	.	.
Cc1cccc([C@H]2[C@@H]3C=CC(C)C[C@@H]3C(=O)N2Cc2ccccc2)c1 (stereo partly drawn)	.	.	.	.	/	/
COc1cc(NC(=O)c2cnc(N)s2)cc(C(=O)Nc2cccc(C(F)(F)F)c2)c1	.	.	.	.	56.2µM	.
COc1ccc(-n2c(C)c3c(OC)cccc(=O)c3c2C)cc1	.	.	.	.	.	.
COc1ccc(C2=CC3=C(Br)C(=O)C(C)(OC(=O)C4CCCC4)C(=O)C3=CO2)cc1 (stereo not drawn)	.	.	.	.	?	-68.1
c1ccc2c(c1)CCCN2	/	/	/	/	.	/
CCCCCCCCCCCCCCCC[n+]1ccc(/C=N/O)cc1	?	.	.	.	.	-60
COC(=O)C1=C(C)N(CCCC(=O)O)C(=O)NC1c1cccc(OC)c1 (stereo not drawn)	/	/	/	/	.	-51.9
O=C1Nc2cc(C(=O)NCCCN3CCOCC3)ccc2S/C1=C/c1cccc(Cl)c1	.	.	.	/	.	-51
COc1ccc(/C=C2\C(=O)ON=C2c2ccccc2)cc1OC	.	.	.	/	.	-62
Cc1c(C)c2c(OCC(=O)N3CCC(C(N)=O)CC3)cc3c(c2oc1=O)CCC(C)(C)O3	.	?	.	/	.	.
CC(=NO)c1ccc2c(c1)Cc1cc([N+](=O)[O-])ccc1-2	/	/	/	/	.	-70
Cc1cccc(C)c1Nc1nnc(SC/C(O)=C(\C#N)c2nc3ccccc3[nH]2)s1	.	.	.	.	.	-68
CCCC[C@H](NC(C)=O)C(=O)N[C@@H](CCC(=O)O)C(=O)N[C@@H](Cc1cnc[nH]1)C(=O)N[C@H](Cc1ccccc1)C(=O)N[C@@H](CCCN=C(N)N)C(=O)N[C@H](Cc1c[nH]c2ccccc12)C(=O)NCC(N)=O	.	.	.	.	/	/
CCNc1nc2[nH]c(=O)c3c(c2s1)OC(N)=C(C#N)C3c1ccc(C)cc1 (stereo not drawn)	.	.	.	.	.	-67.0
O=c1[nH]c(/C=C\c2cccc(O)c2)nc(O)c1[N+](=O)[O-]	.	.	.	/	.	-81
SMILES	BLM helicase inh	GCN5L2 inh	APEX1 inh	RECQ1 helicase	FEN1 inh	PI5P4K alpha inh
N#Cc1c(-c2ccc(-c3ccccc3)cc2)no[n+]1[O-]	/	/	.	/	/	/
CCCCCCCCCC[n+]1ccc(/C=C/c2c[nH]c3ccccc23)cc1	/	/	/	/	89.1µM	/
O=c1cc(-c2cccnc2)oc2c1ccc1ccccc12	.	.	?	.	40µM	.
Oc1c(Br)cc(Br)c(/C=N/n2c(-c3ccccc3)n[nH]c2=S)c1Br	.	28.2µM	.	/	?	-86.2
Cc1ccc(C)c(NC(=O)C2(C)CCN2C(=O)C(C)C)c1 (stereo not drawn)	/	/	/	/	/	.
CCCOc1ccc(C2=NC(c3ccc(F)cc3)=Nc3ccc(OC)cc3N2)cc1	.	.	/	/	.	/
O=c1c(CO)cc(CO)cc(CO)c1O	.	.	.	.	.	.
COc1ccccc1CNc1nc(-c2cc(C)n(C)c2C)cs1	.	.	.	.	.	-72
COc1cc(/C=C2/C(=N)N3C(=NC2=O)SN=C3S(C)(=O)=O)ccc1OC(=O)c1ccco1	.	.	.	/	?	-66
Nc1ccc2nc3c(=O)n(C4CCCCC4)c(=O)[nH]c3nc2c1	.	.	.	.	.	?
CNc1ncnc2ccc(-c3ccc4c(c3)OCO4)cc12	.	.	.	.	/	/
COC(=O)c1ccccc1C(=O)c1cccc2ccccc12	.	.	.	/	.	.
O=[N+]([O-])c1cc(/C=N/n2c(-c3ccncc3)n[nH]c2=S)ccc1Cl	.	.	.	4.47µM	50.1µM	?
c1cc2c3c(cccc3c1)C(N1CCCCCC1)=N2	.	.	.	.	.	.
CC(C)[C@H](NC(=O)[C@@H]1CSSC[C@H](NC(=O)[C@H](CC(=O)O)NC(=O)[C@H](C)NC(=O)[C@@H](NC(=O)CNC(=O)[C@H](C)N)[C@@H](C)O)C(=O)N[C@@H](Cc2ccccc2)C(=O)N[C@@H](Cc2c[nH]c3ccccc23)C(=O)N[C@@H](CCCCN)C(=O)N[C@@H](Cc2ccc(O)cc2)C(=O)N1)C(=O)O	.	.	.	.	/	/
O=C(O)CCCCn1c(SCC(=O)Nc2ccccc2C(F)(F)F)nc2ccsc2c1=O	.	.	.	.	.	-99.2
Cn1c2ccccc2c(=O)n2c(=O)c3ccccc3cc12	25µM	.	?	.	/	/
COc1cccc(-c2cc(NC=O)c3ncc(-c4cccc(C(=O)N(C)C)c4)n3c2)c1	/	/	/	/	/	-68
O=C1/C(=C\c2cccs2)CCC/C1=C/c1cccs1	.	?	/	/	/	/
N=C1/C(=C\c2ccc(-c3cccc(Cl)c3)o2)C(=O)N=C2SC=C(c3ccccc3)N12	?	?	.	.	.	-55
O=c1oc(-c2ccc(O)c(O)c2)cc2cc(O)cc(O)c12	/	.	.	/	35.5µM	-66.3
C=C1NN(Cc2ccccc2)C(=O)N1c1ccc(OCc2ccccc2)cc1	/	/	/	/	.	/
CCCCC1=CC2=CC(=O)C(C)(OC(=O)CC)C(=O)C2=CO1 (stereo not drawn)	.	/	.	.	?	-65.0
COc1ccc(-n2sc3ccccc3c2=O)cc1	/	/	/	/	/	-89.4
C#Cc1ccc2c(c1)C(=O)N(C)Cc1c(C(=O)OCCCOC(=O)c3ncn4c3CN(C)C(=O)c3cc(C#C)ccc3-4)ncn1-2	.	.	.	.	/	/
SMILES	BLM helicase inh	GCN5L2 inh	APEX1 inh	RECQ1 helicase	FEN1 inh	PI5P4K alpha inh
O=C(Cc1ccccc1Nc1c(Cl)cccc1Cl)OCO/N=[N+](\[O-])N1CCCC1	.	/	.	.	.	/
Cc1ccc2c(Br)cc(Br)c(O)c2n1	.	.	/	/	/	/
OCCN(CCO)c1nc(N2CCCCC2)c2nc(N(CCO)CCO)nc(N3CCCCC3)c2n1	.	25.1µM	?	.	.	.
CCCc1[nH][nH]c(=O)c1C(c1ccc(Br)cc1)C(C#N)C#N (stereo not drawn)	.	.	?	.	.	/
Cc1cc(/C=C2/C(=N)N3C(=NC2=O)SN=C3S(C)(=O)=O)c(C)n1-c1ccccc1F	.	22µM	.	.	.	-62
N/C(=N\OC(=O)Cc1cccs1)c1ccccc1	.	.	.	.	.	-60.6
O=C1c2cc(O)c(O)cc2OC(c2ccc(O)c(O)c2)C1O (stereo not drawn)	/	/	/	/	31.6µM	?
C=C1C(=O)C=C2CN(C(=O)c3ccccc3)[C@@](Cc3ccc(F)cc3)(C(=O)OC)[C@@H]12	.	.	.	.	.	-76.9
O=C1C2=C(NC(=S)NC2c2ccc(Cl)cc2)NC(c2ccc(Cl)cc2)N1c1ccc(Cl)cc1 (stereo not drawn)	.	.	.	.	.	-52

High-throughput results (PubChem BioAssay)
